The source of these data is PubChem BioAssay (EPA / NIEHS).

More than one record can exist for a structure, and the calls need not agree. The source made the active and inactive calls. Rule for the calls: active = hit-call score of the fitted dose curve at least 0.9, where 1 is the maximum; inactive = score below 0.9.

A short description of this experiment: ATG_E_Box_CIS: Attagene CIS-FACTORIAL HepG2 Assay for human Enhancer Box (E-box) (AID 2282936). To be noted: HepG2 E-box cis-reporter transcription, actives raise or lower the signal. Here is the method:
ATG_CIS is a cell-based, multiplexed-readout assay that uses HepG2, a human liver cell line, with measurements taken at 24 hours after chemical dosing in a 24-well plate.ATG_E_Box_CIS is one of 52 assay component(s) measured or calculated from the ATG_CIS assay. It is designed to make measurements of mRNA induction, a form of inducible reporter, as detected with fluorescence intensity signals by Reverse transcription polymerase chain reaction (RT-PCR) and Capillary electrophoresis technology.Data from the assay component ATG_E_Box_CIS was analyzed into 1 assay endpoint. This assay endpoint, ATG_E_Box_CIS, was analyzed with bidirectional fitting relative to DMSO as the negative control and baseline of activity. Using a type of inducible reporter, measures of mRNA for gain or loss-of-signal activity can be used to understand the reporter gene at the transcription factor-level as they relate to the gene USF1. Furthermore, this assay endpoint can be referred to as a primary readout, because this assay has produced multiple assay endpoints where this one serves a reporter gene function. To generalize the intended target to other relatable targets, this assay endpoint is annotated to the dna binding intended target family, where the subfamily is basic helix-loop-helix protein.
Human liver HepG2 cells are transiently transfected with multiple reporter transcription units (MRTUs) in 6-well plates using FuGene 6 reagent (Roche; 3 ml FuGene/1 mg DNA). The MRTU constructs are regulated by a cis-regulating element (promoter). […] A major difference between the CIS and TRANS system is that in CIS activities of endogenous TFs are measured, whereas the TRANS assay evaluates changes in activities of exogenous, chimeric NR-Gal4 proteins. […] At the end of 24 hour incubation, total RNA was isolated using TriZol reagent (Invitrogen). The isolated RNA is then reverse-transcribed using oligo(dT) primer and Mo-MLV reverse transcriptase (Invitrogen) with DNAse I (Ambion) treatment for 30 min. The one-tenth of the produced cDNA was amplified by PCR using Taq DNA polymerase (Invitrogen) and two reporter sequence-specific primers. The PCR products were fluorescently labeled by primer extension with 6-arboxyfluorescein (6-FAM) 5'-labeled reporter sequence-specific primer (2 min at 95 C, 20 s at 68 C and 10 min at 72 C) and these products were digested with 5U of HpaI (New England Biolabs) for 2h at 37 C. The fragments were purified using Qiaquick PCR columns (Qiagen), analyzed on an ABI 3130xL genetic analyzer (Applied Biosystems) with peak positions identified by using a set of X-rhodamine (ROX)-labeled MapMarker1000 molecular weight standards (BioVentures). The raw capillary electrophoresis data was processed using Attagraph software (Attagene).
For `O[Si](c1ccccc1)(c1ccccc1)c1ccccc1`, the AC50 was 15.8 µM (active).

As to `FC(F)(F)C(F)(F)CNCC(F)(F)C(F)(F)F`, the result was inactive. For `CCCCCCCCCCCCCCCC[N+](C)(C)Cc1ccccc1`, the AC50 was 47.1 µM (active). Take `CCN(Cc1cccc(S(=O)(=O)O)c1)c1ccc(C(=C2C=CC(=[N+](CC)Cc3cccc(S(=O)(=O)O)c3)C=C2)c2ccc(O)cc2S(=O)(=O)[O-])cc1`: the outcome was inactive. The same measure, in the same setting: the same measure for `C=CC(F)(F)C(F)(F)C(F)(F)C(F)(F)C(F)(F)C(F)(F)C(F)(F)C(F)(F)F`: “inactive”; for `CCc1c(Br)c(Br)c(Br)c(Br)c1Br`: “inactive”; for `Cc1ccc(S(=O)(=O)OCC(F)(F)C(F)(F)C(F)(F)C(F)(F)C(F)(F)C(F)F)cc1`: “inactive”. On the same count and under the same terms, in the case of `C=CC(F)(F)C(F)(F)C(F)(F)C(F)(F)C(F)(F)C(F)(F)C(F)(F)C(F)(F)C=C` it was “inactive”; in that of `[Co]`, “inactive”; in that of `CO[Si](OC)(c1ccccc1)c1ccccc1`, “inactive”. With `O=P(O)(O)OCCC(F)(F)C(F)(F)C(F)(F)C(F)(F)C(F)(F)C(F)(F)F`, the result was inactive. As for `Cc1cccc(N(C)C)c1`, the result was inactive. Still for that read-out and setting: the same measure for `CC(=O)Nc1ccc(N=Nc2cc(C)ccc2O)cc1`: “inactive”; for `CCCCCCS`: “inactive”. On to `FC(F)(F)C(F)(F)C(F)(F)C(F)(F)C(F)(F)C(F)(F)CC1CO1` (stereo not given), for which the outcome was inactive. In the case of `OCCCC(F)(F)C(F)(F)C(F)(F)C(F)(F)C(F)(F)C(F)(F)C(F)(F)F`, the AC50 was 72.9 µM (active) and the result was inactive. On to `OCC(F)(F)C(F)(F)C(F)(F)C(F)F`, for which the outcome was inactive. As to `CC/C=C\CCOC(=O)c1ccccc1`, the result was inactive. As to `O=C(O)C(F)(F)C(F)(F)C(F)(F)C(F)(F)C(F)(F)C(F)(F)C(F)(F)C(F)(F)C(F)(F)C(F)(F)C(F)(F)C(F)(F)F`, the outcome was inactive. Same read-out and setting: in the case of `FC(F)(I)C(F)(F)C(F)(F)C(F)(F)I` it was “inactive”. Still for that read-out and setting: the same measure for `CCN(CC)c1ccc2c(C)cc(=O)oc2c1`: “inactive”; for `CC(C)OC(=O)c1ccccc1C(=O)OC(C)C`: “inactive”; for `CC(CCl)OP(=O)(OC(C)CCl)OC(C)CCl` (stereo not given): “inactive”. The same measure, in the same setting: the same measure for `CC(C)=CCCC(C)CCOC(=O)C(C)C` (stereo not given): “inactive”; for `FC(F)(Br)C(F)(F)C(F)(F)C(F)(F)C(F)(F)C(F)(F)Br`: “inactive”.

As for `OCC(F)(F)C(F)(F)C(F)(F)C(F)(F)C(F)(F)C(F)(F)F`, the AC50 was 150 µM (active). As for `O=C(O)C(F)(F)C(F)(F)C(F)(F)F`, the outcome was inactive.

For the molecule `Nc1ccc(Oc2cccc(Oc3ccc(N)cc3)c2)cc1`, the AC50 is 179 µM (active).

Turning to `C=C(C)C(=O)OCC(F)(F)C(F)(F)C(F)(F)F`, the result was inactive. Consider `C#C[C@]1(O)CC[C@H]2[C@@H]3CCc4cc(OC)ccc4[C@H]3CC[C@@]21C`, for which the result was inactive. On the same count and under the same terms, in the case of `CCCCNc1ccccc1` it was “inactive”; in that of `c1ccc(-c2ccccc2-c2ccccc2)cc1`, “inactive”. Regarding `Oc1ccc(Nc2ccccc2)cc1`, the AC50 was 100 µM (active). For the molecule `C=CC/C=C/C/C=C/C/C=C/C`, the outcome was inactive. Still for that read-out and setting: in the case of `C=C(C)C(=O)OCC(F)(F)C(F)(F)C(F)(F)C(F)(F)C(F)(F)C(F)(F)C(F)(F)F` it was “inactive”; in that of `O=S(=O)(O)c1ccc2ccccc2c1`, “inactive”. Same read-out and setting: the same measure for `FC(F)(F)C(F)(F)C(F)(F)C(F)(F)C(F)(F)C(F)(F)C(F)(F)Br`: “inactive”; for `C1COCCN1`: “inactive”. With `O=C(O)C(F)(OC(F)(F)C(F)(OC(F)(F)C(F)(OC(F)(F)C(F)(F)C(F)(F)F)C(F)(F)F)C(F)(F)F)C(F)(F)F` (stereo not given), the result was inactive.

Usually AC50 stands for the concentration giving half of the maximal activity seen.
